The record followed here is PubChem BioAssay (NCATS).

Each structure is given as a SMILES string. Values without a mark were called inactive. Records with an inconclusive call do not appear. Activity calls are given as the source filed them. The call rests on the fitted dose curve; in most records, active means well fitted curve in the direction sought with a large enough effect; inconclusive means small, poorly fitted or top-dose-only effect, or another doubt; inactive means no such curve, though single readings can be large; an effect the other way counts as inactive or inconclusive.

A short description of assay [1]: HepG2 viability counterscreen (readout 2: ATP content) against the NCATS DSHEA and TCM libraries (AID 1794840). Further: 0% is about no effect. A digest of the protocol:
(§1)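 HepG2 cells, 1,000/well, attached ~4 h, then exposed ~24 h at 37C to substances. Protease activity read by fluorescence of 25 uM GF-AFC (Ex/Em 380/510 nm) after 30 min; ATP then by CellTiter-Glo luminescence.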

Assay [2] is described as follows: HepG2 viability counterscreen (readout 1: protease activity) against the NCATS DSHEA and TCM libraries (AID 1794841).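 Further: cells exposed to compounds for about 24 h before the protease read; 0% is about no effect.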 A digest of the protocol: as §1
Assay [3] concerns the target Cytochrome P450 3A4 (Homo sapiens) (UniProt P08684). Put plainly: qHTS for inhibitors of CYP3A4 against the NCATS DSHEA and TCM libraries (AID 1919971).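 Further: on the % scale 0 is the no-effect control and ±100 the full control effect; inhibition lowers luminescence from luciferin made by CYP3A4.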 A digest of the protocol:
(§2)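 Concentration-response screening with isoform-matched pro-luciferin substrates. The CYP reaction was initiated by NADPH regenerating solution and ran 30-45 min in darkness at room temperature.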

In assay [4] the target is Cytochrome P450 2D6 (Homo sapiens) (UniProt P10635). The assay is described as follows: qHTS for inhibitors of CYP2D6 against the NCATS DSHEA and TCM libraries (AID 1919972). Further: on the % scale 0 is the no-effect control and ±100 the full control effect. A digest of the protocol: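 CYP2D6 enzyme with pro-luciferin substrate in manufacturer buffer (typically 100 mM KPO4), preincubated 15 min RT with substances (most at 19.5 nM upward); NADPH regeneration system (1x) started 30–45 min RT reaction; P450-Glo luminescence read after 30 min; quinidine as intraplate control.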
On the technique in general: In qHTS, concentration-response curves come from the screen itself.

Assay [5] concerns the target Cytochrome P450 2C19 (Homo sapiens) (UniProt P33261). Put plainly: qHTS for inhibitors of CYP2C19 against the NCATS DSHEA and TCM libraries (AID 1919974).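 Further: luminescence from luciferin released by CYP2C19 oxidation of a pro-luciferin substrate; on the % scale 0 is the no-effect control and ±100 the full control effect.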 In short, it runs like this:
as §2

The nature of assay [6]: KB-3-1 P-gp reporter qHTS against the NCATS DSHEA and TCM libraries (AID 1919975). Further: 0% is about no effect. In short, it runs like this:
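Parental KB-3-1 cells, 500 cells/well, in DMEM with 10% FBS, exposed 72 h at 37 C to compounds in concentration-response. Viability read by CellTiter-Glo luminescence after 30 min at room temperature.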

The nature of assay [7]: qHTS Counterscreen for compound interference against the NCATS DSHEA and TCM libraries (AID 1919978).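 Further: compounds preincubated with 1 µM D-luciferin or buffer before detection reagent; % of control where 0% means no effect.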 Particulars: firefly luciferase detection reagent interference, luminescence. A digest of the protocol:
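Firefly luciferase detection reagent was added after compounds (19.5 nM–39.8 uM final) had been incubated 15 min at room temperature with 1 uM D-luciferin or with 100 mM phosphate buffer alone. Luminescence was read after 30 min at room temperature.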

Assay [8] is described as follows: Dual reporter qHTS for agonist of Pregnane X Receptor (hPXR) against the NCATS DSHEA and TCM libraries: Fluorescence readout (AID 1920058). Further: 0% is about no effect. In short, it runs like this: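 Cells were plated at 2000 per well and allowed to attach for 5 h. Test substances were pinned in and incubated roughly 24 h. CellTiter-Fluor was then added and fluorescence measured after 1 h.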

For assay [9], the target named is Nuclear receptor subfamily 1 group I member 2 (Homo sapiens) (UniProt O75469). The assay is described as follows: Dual reporter qHTS for agonist of Pregnane X Receptor (hPXR) against the NCATS DSHEA and TCM libraries: Luminescence readout (AID 1920059). Further: 0% is about no effect. In short, it runs like this: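 Luminescent PXR reporter read (ONE-Glo) after a CellTiter-Fluor viability read, following 24 h, 37C treatment of HepG2 cells stably carrying hPXR-Luc.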

For assay [10] the target is unchanged. The assay is described as follows: Dual reporter qHTS for antagonist of Pregnane X Receptor (hPXR) against the NCATS DSHEA and TCM libraries: Luminescence Readout (AID 1920060).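 Further: HepG2 cells carrying hPXR luciferase reporter stimulated with rifampicin at 2 µM; 0% is about no effect.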 A digest of the protocol:
(§3)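 In antagonist mode, 2 uM rifampicin was added to hPXR-Luc HepG2 cells alongside test substances, incubated 24 h at 37 C; luminescence gave reporter activity, and CellTiter-Fluor fluorescence (405/540 nm) gave viability.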

Assay [11] in a line: Dual reporter qHTS for antagonist of Pregnane X Receptor (hPXR) against the NCATS DSHEA and TCM libraries: Fluorescence Readout (AID 1920061). Further: 0% is about no effect. In short, it runs like this:
as §3

For assay [12], the target named is Cytochrome P450 2C9 (Homo sapiens) (UniProt P11712). Put plainly: qHTS for inhibitors of CYP2C9 against the NCATS DSHEA and TCM libraries (AID 1919973).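 Further: luminogenic pro-luciferin CYP2C9 substrate turned into luciferin with NADPH regeneration; series mostly up to about 34 µM; on the % scale 0 is the no-effect control and ±100 the full control effect.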 A digest of the protocol:
as §2

Assay [13] has as its target Cytochrome P450 1A2 (Homo sapiens) (UniProt P05177). The assay is described as follows: qHTS for inhibitors of CYPIA2 against the NCATS DSHEA and TCM libraries (AID 1919976).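 Further: light from luciferin formed by CYP1A2 from a pro-luciferin substrate; series mostly up to about 37 µM; on the % scale 0 is the no-effect control and ±100 the full control effect.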 In short, it runs like this:
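Enzyme and pro-luciferin substrate, or substrate alone as no-enzyme background, are pre-incubated with test samples for 15 min at room temperature. NADPH regeneration system (1x final) initiates a 30-45 min dark reaction; luciferase detection reagent follows before luminescence reading.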

The target in assay [14] is Glutathione peroxidase 1 (Homo sapiens) (UniProt P07203). The assay is described as follows: Primary qHTS Assay for Inhibitors of Recombinant Selenoprotein Glutathione Peroxidase 1 (GPX1) (AID 1845191). Further: nearly all actives have a fitted effect of over 65% in size. In short, it runs like this: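 NADPH consumption tracked by fluorescence at 340/450 nm between t=0 and t=15 min, room temperature. Final mix: 10 nM GPX1, 100 nM glutathione reductase, 1 mM GSH, 0.5 mM NADPH, 0.5 mM cumene hydroperoxide, 0.01% BSA; 30 min compound–enzyme preincubation.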

Assay [15] deals with Phospholipid hydroperoxide glutathione peroxidase GPX4 (Homo sapiens) (UniProt P36969). Put plainly: Primary qHTS Assay for Inhibitors of Recombinant Selenoprotein Glutathione Peroxidase 4 (GPX4) (AID 1845192). Further: nearly all actives have a fitted effect of over 65% in size. A digest of the protocol:
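NADPH consumption followed by fluorescence at 340/450 nm, t=0 and after 15 min at room temperature. Reaction started with cumene hydroperoxide (0.5 mM final) after 30 min compound–GPX4 preincubation; final 200 nM GPX4, 100 nM GR, 1 mM GSH, 0.5 mM NADPH.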

Sequence of Phospholipid hydroperoxide glutathione peroxidase GPX4 (Homo sapiens) (P36969 whole entry, looked up): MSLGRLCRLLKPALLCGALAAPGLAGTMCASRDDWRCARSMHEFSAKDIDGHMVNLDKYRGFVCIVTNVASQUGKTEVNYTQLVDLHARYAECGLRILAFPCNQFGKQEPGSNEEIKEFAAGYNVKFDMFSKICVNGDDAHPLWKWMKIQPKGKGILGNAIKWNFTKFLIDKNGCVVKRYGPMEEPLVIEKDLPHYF
Sequence of Nuclear receptor subfamily 1 group I member 2 (Homo sapiens) (O75469 whole entry, looked up): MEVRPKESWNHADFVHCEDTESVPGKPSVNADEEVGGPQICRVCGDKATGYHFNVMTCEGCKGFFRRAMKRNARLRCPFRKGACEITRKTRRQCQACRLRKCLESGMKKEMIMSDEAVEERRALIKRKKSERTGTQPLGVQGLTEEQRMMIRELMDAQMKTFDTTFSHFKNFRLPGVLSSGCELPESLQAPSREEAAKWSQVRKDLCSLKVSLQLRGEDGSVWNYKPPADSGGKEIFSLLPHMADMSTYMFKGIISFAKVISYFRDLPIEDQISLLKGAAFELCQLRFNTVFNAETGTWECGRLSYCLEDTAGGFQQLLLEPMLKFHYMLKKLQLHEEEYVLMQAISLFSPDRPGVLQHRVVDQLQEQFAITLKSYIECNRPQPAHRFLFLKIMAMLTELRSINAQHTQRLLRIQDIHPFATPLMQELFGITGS
Sequence of Glutathione peroxidase 1 (Homo sapiens) (P07203 whole entry, looked up): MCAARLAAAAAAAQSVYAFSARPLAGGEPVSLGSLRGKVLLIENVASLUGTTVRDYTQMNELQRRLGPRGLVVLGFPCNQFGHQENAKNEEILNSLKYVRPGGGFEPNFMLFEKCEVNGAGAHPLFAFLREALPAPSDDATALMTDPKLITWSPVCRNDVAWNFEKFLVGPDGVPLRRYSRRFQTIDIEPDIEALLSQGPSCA
Sequence of Cytochrome P450 2D6 (Homo sapiens) (P10635 whole entry, looked up): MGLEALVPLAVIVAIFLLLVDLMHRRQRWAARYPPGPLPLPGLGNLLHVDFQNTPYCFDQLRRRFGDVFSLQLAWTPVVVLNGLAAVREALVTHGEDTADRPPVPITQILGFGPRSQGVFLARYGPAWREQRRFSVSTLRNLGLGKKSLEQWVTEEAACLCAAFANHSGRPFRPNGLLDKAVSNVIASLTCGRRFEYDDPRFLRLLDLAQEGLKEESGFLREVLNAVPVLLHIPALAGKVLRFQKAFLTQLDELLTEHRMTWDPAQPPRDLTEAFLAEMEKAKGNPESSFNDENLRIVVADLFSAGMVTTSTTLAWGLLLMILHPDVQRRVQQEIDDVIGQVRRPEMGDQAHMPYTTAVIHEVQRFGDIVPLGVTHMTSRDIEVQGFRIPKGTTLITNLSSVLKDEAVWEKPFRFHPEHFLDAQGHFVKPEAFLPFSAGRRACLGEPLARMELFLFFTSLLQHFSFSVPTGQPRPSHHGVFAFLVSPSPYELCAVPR
Sequence of Cytochrome P450 2C19 (Homo sapiens) (P33261 whole entry, looked up): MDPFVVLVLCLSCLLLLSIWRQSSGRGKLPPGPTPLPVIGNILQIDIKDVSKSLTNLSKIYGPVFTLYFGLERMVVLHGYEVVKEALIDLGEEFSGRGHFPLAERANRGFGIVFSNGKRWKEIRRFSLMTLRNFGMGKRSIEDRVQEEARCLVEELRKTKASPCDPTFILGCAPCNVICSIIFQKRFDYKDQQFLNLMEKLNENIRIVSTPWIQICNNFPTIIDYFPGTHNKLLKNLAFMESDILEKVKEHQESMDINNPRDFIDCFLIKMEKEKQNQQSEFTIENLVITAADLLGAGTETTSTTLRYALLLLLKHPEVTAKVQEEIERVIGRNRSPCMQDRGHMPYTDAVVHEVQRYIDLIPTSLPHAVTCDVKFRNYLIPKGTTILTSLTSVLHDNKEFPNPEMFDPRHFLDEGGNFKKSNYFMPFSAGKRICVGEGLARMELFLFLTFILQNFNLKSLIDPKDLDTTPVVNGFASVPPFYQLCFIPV
Sequence of Cytochrome P450 3A4 (Homo sapiens) (P08684 whole entry, looked up, canonical isoform): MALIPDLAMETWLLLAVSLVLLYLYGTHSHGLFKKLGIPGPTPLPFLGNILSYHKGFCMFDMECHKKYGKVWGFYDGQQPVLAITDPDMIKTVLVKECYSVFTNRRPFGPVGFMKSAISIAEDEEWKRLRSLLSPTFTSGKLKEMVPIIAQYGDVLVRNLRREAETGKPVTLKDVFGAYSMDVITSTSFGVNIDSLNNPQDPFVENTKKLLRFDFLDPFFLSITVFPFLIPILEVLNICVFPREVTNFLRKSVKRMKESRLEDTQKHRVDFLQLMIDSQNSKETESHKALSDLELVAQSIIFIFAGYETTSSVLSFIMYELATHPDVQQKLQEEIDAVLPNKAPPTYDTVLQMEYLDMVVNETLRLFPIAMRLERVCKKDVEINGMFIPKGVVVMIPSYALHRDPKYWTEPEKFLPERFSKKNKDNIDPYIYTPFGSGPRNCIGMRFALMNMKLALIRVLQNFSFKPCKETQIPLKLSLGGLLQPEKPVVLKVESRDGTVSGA
Sequence of Cytochrome P450 2C9 (Homo sapiens) (P11712 whole entry, looked up): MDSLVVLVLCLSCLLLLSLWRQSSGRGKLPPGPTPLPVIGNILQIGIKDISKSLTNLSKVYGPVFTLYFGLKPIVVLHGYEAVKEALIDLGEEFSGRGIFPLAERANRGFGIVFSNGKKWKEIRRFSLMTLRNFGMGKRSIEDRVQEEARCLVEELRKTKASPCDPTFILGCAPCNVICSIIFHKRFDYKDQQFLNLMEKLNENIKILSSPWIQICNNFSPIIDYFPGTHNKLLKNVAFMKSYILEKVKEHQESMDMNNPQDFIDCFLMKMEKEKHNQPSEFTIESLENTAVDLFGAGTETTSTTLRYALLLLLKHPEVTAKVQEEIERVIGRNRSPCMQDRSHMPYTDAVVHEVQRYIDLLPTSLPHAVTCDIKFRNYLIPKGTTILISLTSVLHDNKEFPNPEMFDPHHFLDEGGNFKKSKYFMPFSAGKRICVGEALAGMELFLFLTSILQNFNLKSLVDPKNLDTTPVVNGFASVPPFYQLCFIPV
Sequence of Cytochrome P450 1A2 (Homo sapiens) (P05177 whole entry, looked up): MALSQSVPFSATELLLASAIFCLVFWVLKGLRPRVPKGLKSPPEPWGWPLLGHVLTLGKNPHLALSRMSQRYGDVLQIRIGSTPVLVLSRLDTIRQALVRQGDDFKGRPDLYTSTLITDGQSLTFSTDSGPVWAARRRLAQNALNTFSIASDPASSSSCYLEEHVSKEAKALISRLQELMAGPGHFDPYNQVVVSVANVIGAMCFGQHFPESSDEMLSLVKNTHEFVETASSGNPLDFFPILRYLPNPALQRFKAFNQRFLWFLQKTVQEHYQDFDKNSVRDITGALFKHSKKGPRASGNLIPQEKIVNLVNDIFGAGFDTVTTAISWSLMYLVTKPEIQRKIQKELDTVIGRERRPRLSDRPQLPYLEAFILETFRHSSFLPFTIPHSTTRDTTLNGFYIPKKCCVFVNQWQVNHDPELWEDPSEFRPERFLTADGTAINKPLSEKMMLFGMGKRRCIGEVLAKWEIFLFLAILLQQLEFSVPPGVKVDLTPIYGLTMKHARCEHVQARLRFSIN

`CCCCCCCCCCCCCCCC(=O)O`: the call in assay [1], in assay [2], in [3], in assay [4], in assay [5] and in assay [6] was inactive. Also, the call in assay [8], in assay [9], in assay [10] and in assay [11] was inactive. Also, in assay [7], the max response was 2.55%.

`OC1C(O)C(O)C(O)C(O)C1O` (stereo not given): the molecule was called inactive in [1], in assay [2], in assay [3], in assay [4], in [12] and in assay [5]. Moreover, the molecule was classed as inactive in assay [6], in assay [13], in assay [8], in assay [9], in assay [10] and in assay [11]. In addition, the max response in assay [7] is 2.31%.

For the molecule `CCN[C@@H]1C[C@H](N)[C@@H](OC2OC(CN)=CCC2N)[C@H](O)[C@H]1O[C@H]1OC[C@](C)(O)[C@H](NC)[C@H]1O` (stereo not given in full), the outcome in assay [14] is “inactive [at 0.4 µM]”; in assay [15], “inactive [at 0.409 µM]”.

Regarding `C#C[C@]1(O)CC[C@H]2[C@@H]3[C@H](C)CC4=C(CCC(=O)C4)[C@H]3CC[C@@]21C`, the Potency entry in assay [14] and in [15] was “inactive” each time.

As for `O=C(NC1CCN(CCc2c[nH]c3ccccc23)CC1)c1ccccc1`, the Potency result in [14] and in [15] was “inactive” each time.

As to `CCC1NC(=O)c2cc(S(N)(=O)=O)c(Cl)cc2N1` (stereo not given), the Potency result in assay [14] and in assay [15] was “inactive” each time.

With `O=c1[nH]c(=O)n([C@H]2C[C@H](O)[C@@H](CO)O2)cc1F`, the Potency result in [14] and in assay [15] was “inactive” in each case.

Take `COc1cc([C@H]2Oc3cc([C@H]4Oc5cc(O)cc(O)c5C(=O)[C@@H]4O)ccc3O[C@@H]2CO)ccc1O`: the Potency result in assay [14] was “inactive”.

For `CN1CCC(OC(c2ccccc2)c2ccccc2)CC1`, the Potency result in assay [14] and in assay [15] was “inactive” in each case.

As to `CCCN(CCc1cccs1)[C@H]1CCc2c(O)cccc2C1`, the Potency entry in [14] and in assay [15] was “inactive” each time.

As to `c1ccc(CC2=NCCN2)cc1`, the Potency entry in assay [14] was “inactive”.

As to `COc1ccc(C(=O)c2ccccc2O)c(O)c1`, the Potency result in assay [14] and in [15] was “inactive” in each case.

As for `COc1cc(C(=O)NCc2ccc(OCCN(C)C)cc2)cc(OC)c1OC`, the Potency result in assay [14] and in [15] was “inactive” each time.

In the case of `C=C[C@H]1CN2CC[C@H]1C[C@@H]2[C@@H](O)c1ccnc2ccc(OC)cc12`, the Potency entry in assay [14] and in assay [15] was “inactive” throughout.

Take `CC(C)(C)NCC(O)COc1cccc2c1C[C@H](O)[C@H](O)C2` (stereo not given in full): the Potency entry in assay [14] and in [15] was “inactive” throughout.

`CNCCc1ccccn1`: the Potency entry in assay [14] is “inactive”.

For the molecule `CC(C)(C)NC[C@H](O)COc1cccc2c1CCCC2=O`, the Potency entry in [14] and in [15] was “inactive” in each case.

`CCC1Nc2cc(Cl)c(S(N)(=O)=O)cc2S(=O)(=O)N1` (stereo not given): in assay [14], the Potency entry is “inactive”.

Turning to `COc1cc(C)nc(-n2nc(C)cc2OC)n1`, the Potency entry in assay [14] and in [15] was “inactive” throughout.

In the case of `COc1ccc(C(=O)c2ccccc2)c(O)c1`, the Potency result in assay [14] and in assay [15] was “inactive” each time.

As for `CNCCCCOc1ccccc1Cc1ccccc1`, the Potency entry in assay [14] is “inactive”.

As to `Cc1ccc(O)c([C@H](CCN(C(C)C)C(C)C)c2ccccc2)c1`, the Potency entry in assay [14] and in [15] was “inactive” throughout.

Take `Cc1ccccc1OCC(O)CO` (stereo not given): the Potency result in [14] was “inactive”.

For the molecule `N/C(=N\N=C\c1ccc(Cl)cc1)N/N=C/c1ccc(Cl)cc1`, the Potency result in assay [14] and in assay [15] was “inactive” throughout.

On to `CCOC(=O)c1ccc(N)cc1`, for which the Potency result in assay [14] and in [15] was “inactive” in each case.

Consider `COC(=O)C(c1ccccc1Cl)N1CCc2sccc2C1` (stereo not given), for which the Potency entry in [14] and in assay [15] was “inactive” each time.

Consider `CC1CCc2c(N3CCC(O)CC3)c(F)cc3c(=O)c(C(=O)O)cn1c23` (stereo not given), for which the Potency result in assay [14] and in assay [15] was “inactive” each time.

For the molecule `C#C[C@]1(O)CC[C@H]2[C@@H]3CCC4=CC(=O)CC[C@@H]4[C@H]3CC[C@@]21CC`, the Potency result in [14] was “inactive”.

As for `C[N+]1(CC2COC(c3ccccc3)(C3CCCCC3)O2)CCCCC1` (stereo not given), the Potency entry in assay [14] is “inactive”.

With `COc1cc(O)c(C(=O)c2ccccc2)cc1S(=O)(=O)O`, the Potency result in [14] and in assay [15] was “inactive” in each case.

In the case of `c1ccc(-c2nc[nH]c2-c2ccccc2)cc1`, the Potency entry in assay [14] and in assay [15] was “inactive” each time.

With `CCCCNc1ccc(C(=O)OCCOCCOCCOCCOCCOCCOCCOCCOCCOC)cc1`, the Potency result in assay [14] and in assay [15] was “inactive” throughout.

On to `O[C@@H](c1cc(C(F)(F)F)nc2c(C(F)(F)F)cccc12)[C@H]1CCCCN1`, for which the Potency result in assay [14] and in assay [15] was “inactive” throughout.

For the molecule `CC(C)[C@@H]1CC[C@@H](C)CC1=O`, the Potency result in assay [14] and in assay [15] was “inactive” each time.

On to `NS(=O)(=O)c1ccc(Cl)c(S(N)(=O)=O)c1`, for which the Potency result in assay [14] and in assay [15] was “inactive” in each case.

With `NS(=O)(=O)Cc1noc2ccccc12`, the Potency result in assay [14] and in [15] was “inactive” in each case.

Take `CC(=O)Nc1ccc(S(=O)(=O)Nc2ccc([N+](=O)[O-])cc2)cc1`: the Potency result in assay [14] and in assay [15] was “inactive” in each case.

Take `CN1CCc2cccc3c2[C@H]1Cc1ccc(O)c(O)c1-3`: in [14], the Potency result was “inactive”.

Turning to `CC(=O)Nc1ccc(CC(=O)O)cc1`, the Potency entry in assay [14] and in [15] was “inactive” in each case.

Turning to `O=C(Nc1ccc([N+](=O)[O-])cc1)Nc1ccc([N+](=O)[O-])cc1`, the Potency result in assay [14] was “inactive”.
